# Compound activity from PubChem BioAssay.
# HGIII-sPLA2 inh = human group III sPLA2 inhibitors, primary screen, biochemical, QFRET, BODIPY PC-A2 liposome substrate. 0.56% of 370,000 active. inhibition, % at 12.2 µM. Group 3 secretory phospholipase A2 (Homo sapiens), Q9NZ20. QFRET BODIPY PC-A2 liposome hydrolysis, fluorescence;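 active = inhibition above mean plus 3 SD of compounds lying within the high and low control bounds, cut at about 19% in these data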;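 also: 0% = median of test compound wells and 100% = no enzyme DMSO wells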
# Neddyl block = inhibitors of cullin neddylation, primary screen, biochemical, TR-FRET, uHTS, NAE and Ubc12 | AID 651699, 2012 | 0.58% of 360,000 active | inhibition, % at 25 µM; in the data active = inhibition above about 36%
# Target sequence (P61081 whole entry, looked up): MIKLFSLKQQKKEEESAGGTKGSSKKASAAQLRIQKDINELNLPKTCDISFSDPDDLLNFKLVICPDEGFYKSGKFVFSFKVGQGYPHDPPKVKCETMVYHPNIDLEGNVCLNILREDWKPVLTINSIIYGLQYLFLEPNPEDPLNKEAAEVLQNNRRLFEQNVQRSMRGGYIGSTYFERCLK
# Target sequence (Q13564 whole entry, looked up): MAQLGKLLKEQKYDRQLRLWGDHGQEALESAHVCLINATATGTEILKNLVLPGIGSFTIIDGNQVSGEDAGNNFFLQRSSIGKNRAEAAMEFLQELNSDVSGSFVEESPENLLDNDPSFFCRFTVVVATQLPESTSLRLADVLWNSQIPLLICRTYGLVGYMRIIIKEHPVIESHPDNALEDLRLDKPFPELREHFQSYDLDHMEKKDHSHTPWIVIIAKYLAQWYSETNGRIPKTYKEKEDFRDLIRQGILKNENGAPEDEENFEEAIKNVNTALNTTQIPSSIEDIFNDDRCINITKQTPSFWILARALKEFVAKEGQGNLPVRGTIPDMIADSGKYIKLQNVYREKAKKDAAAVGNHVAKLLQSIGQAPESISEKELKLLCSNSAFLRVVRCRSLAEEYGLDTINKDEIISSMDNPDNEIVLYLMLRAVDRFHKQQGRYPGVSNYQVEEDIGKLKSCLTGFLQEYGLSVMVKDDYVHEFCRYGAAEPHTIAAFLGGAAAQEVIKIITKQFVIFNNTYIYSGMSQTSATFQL
# DAGLB inhibitor = DAGLB lipase inhibitors, primary screen, biochemical, fluorescence, HTS; Diacylglycerol lipase-beta (Homo sapiens), Q8NCG7; inhibition, % at 5.17 µM; 0.059% of 340,000 active; HEK293T DAGLB membrane lysate, EnzChek fluorogenic substrate; AID 504411, 2011; in the data active = inhibition above about 34%;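 also: 0% = enzyme with vehicle and 100% = wells lacking enzyme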
# ARNT-TACC3 inh = disruptors of ARNT/TACC3 protein interaction, primary screen, biochemical, AlphaScreen, single concentration | AlphaScreen His-ARNT PAS-B/GST-TACC3 binding, luminescence; TACC3 fragment carries E629A point mutation | inhibition, % at 9.99 µM | 0.66% of 390,000 active | AID 623870, 2012;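 active = mean inhibition of replicates at least 50% and at least half of replicates each reaching 50%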;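 also: 0% = complete ARNT plus TACC3 wells and 100% = ARNT alone without TACC3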
# NadD block = inhibitors of S. aureus NadD, primary screen, biochemical, colorimetric, uHTS. Nicotinate-nucleotide adenylyltransferase NadD (Staphylococcus aureus N315). purified NadD enzyme, colorimetric absorbance read-out. inhibition, % at 20 µM. 0.78% of 360,000 active. AID 602399, 2012; in the data active = inhibition above about 26%
# NadD inh conf = inhibitors of S. aureus NadD, confirmation, biochemical, colorimetric, single concentration; shares compounds with NadD block; purified S. aureus NadD, colorimetric enzyme assay; inhibition, % at 20 µM; 13% of 2,000 active; in the data active = inhibition mostly above about 42%, no sharp cut-off; inactive = mostly below about 42%
# ARNT Alpha ctr = AlphaScreen signal interference compounds, dose response, artefact control for ARNT-TACC3 interaction inhibitor project, biochemical, luminescence, cherry-pick; AC50, µM (series often up to 68 µM), without a hit: at the top dose activity change, negative = signal decrease; shares compounds with ARNT-TACC3 inh; 50% of 1,200 active; His-ARNT PASB-GST AlphaScreen artifact counter-screen;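 active = every separate test run was called active for a drop in luminescence, with AC50 within twice the top valid dose, actives reach about 71 µM in these data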
# Neddyl conf = blockade of NEDD8 conjugation to cullin – biochemical, TR-FRET, single concentration, confirmation | shares compounds with Neddyl block | TR-FRET cullin neddylation biochemical assay | calls only at 25 µM | 13% of 1,800 active | AID 652217, 2013; in the data active = inhibition above about 40%;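 also: neddylation substrate is the cullin 1 ring ligase complex with SKP2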
# * marks the source's active call; other numbers are inactive results; i = inactive; nt = no result given; + = active, no number. Only some compounds are listed: those with a hit (about 2% of all), similar ones and a draw of the others.
SMILES,HGIII-sPLA2 inh,Neddyl block,DAGLB inhibitor,ARNT-TACC3 inh,NadD block,others
CCCCC(=O)N/N=C/c1c(O)n(-c2cccc3ccccc23)c(=O)[nH]c1=O,3.5,41.0*,3.6,60.7*,-4.9,Neddyl conf=i
COC(=O)C[C@H]1CC[C@@H]2NC[C@H](O)COC[C@H]2O1,nt,nt,nt,23.8,nt,
O=c1[nH]c(O)c(Cc2ccc3c(c2)OCO3)c(=O)[nH]1,13.0,0.6,3.0,23.2*,-5.8,ARNT Alpha ctr=7.2%
COc1cc2c(c(OC)c1OC)-c1ccc(O)c(=O)cc1[C@@H](NC(C)=O)CC2,-8.7,0.7,5.7,68.9*,-3.1,ARNT Alpha ctr=-22.3%
COC1C(OC(=O)c2ccc(C)[nH]2)C(O)C(Oc2ccc3c(O)c(NC(=O)c4ccc(O)c(CC=C(C)C)c4)c(=O)oc3c2Cl)OC1(C)C (stereo not given),-24.3,-3.0,14.4,-5.8,31.4*,NadD inh conf=50.4*
COc1ccc(C#Cc2ccc([C@@H]3[C@@H](CO)N4CCCCN(C(=O)Cc5ccncc5)C[C@H]34)cc2)cc1,nt,nt,nt,8.5,nt,
COc1ccc2c(CN3CC=C(c4ccccc4)CC3)cc(=O)oc2c1,-4.4,41.5*,3.3,-0.8,5.3,Neddyl conf=i
CC(C)NC(=O)N1[C@@H]2Cn3c(ccc(-c4cccc(C(=O)N(C)C)c4)c3=O)[C@H]1[C@@H](C(=O)O)[C@@H]2CO,nt,nt,nt,18.1,nt,
Cc1ccc(-c2cc(-c3ccc(C)cc3)[n+](-c3ccc(C(=O)[O-])cc3)c(-c3ccc(C)cc3)c2)cc1,14.2,40.4*,5.2,29.7,16.9,Neddyl conf=+
COC(=O)[C@@H]1[C@@H](CO)[C@@H]2Cn3c(cccc3=O)[C@H]1N2C(=O)C1CC1,nt,nt,nt,-1.7,nt,
COC(=O)[C@H]1[C@H](CO)[C@H]2Cn3c(ccc(C4=CCCC4)c3=O)[C@@H]1N2S(=O)(=O)c1cn(C)cn1,nt,nt,nt,-1.1,nt,
CC12CN3CC(C)(CN(C1)C3c1cccnc1)C2=O (stereo not given),5.7,3.1,1.8,-4.8,5.4,
N#Cc1cccc(-c2ccc([C@@H]3[C@H]4CN(C(=O)Cc5ccncc5)CCCCN4[C@H]3CO)cc2)c1,nt,nt,nt,-1.6,nt,
CCCN1[C@@H]2c3ccc(-c4cccc(C(=O)N(C)C)c4)c(=O)n3C[C@H]1[C@H](CO)[C@H]2C(=O)OC,nt,nt,nt,24.9,nt,
COc1ccc(C#Cc2ccc([C@@H]3[C@H]4CN(C(=O)Cc5ccccc5)CCCCN4[C@H]3CO)cc2)cc1,nt,nt,nt,-8.9,nt,
C=CCOC(=O)c1ccccc1N,-2.6,44.6*,-0.5,nt,3.6,Neddyl conf=i
CCc1ccc2c(CN3CC=C(c4ccccc4)CC3)cc(=O)oc2c1,-0.3,-1.1,-0.7,-3.5,3.8,
CCOC(=O)c1ccc(-[n+]2c(-c3ccccc3)cc(-c3ccccc3)cc2-c2ccccc2)cc1,nt,nt,3.9,6.7,nt,
CC1(C)Cc2c(sc3c2C(=O)NC(c2cccnc2)N3)CO1 (stereo not given),-2.1,43.0*,2.3,0.3,-1.8,Neddyl conf=i
Nc1c(C(=O)OCc2ccccc2)c2nc3ccccc3nc2n1Cc1cccs1,-17.2,30.3,-0.8,0.9,30.2*,NadD inh conf=23.4
O=C1NCN(c2ccccc2)C12CCN(C(c1ccccc1)c1nnnn1-c1ccc3c(c1)OCCO3)CC2 (stereo not given),14.9,-2.4,nt,nt,18.8,
O=C1NC(c2cccnc2)Nc2sc3c(c21)CCCC3 (stereo not given),-11.0,40.6*,0.4,6.1,7.3,Neddyl conf=i
Nc1ccccc1C(=O)OCCOc1ccccc1,-2.9,nt,-10.7,-9.9,-1.4,
CCOC(=O)c1cc2c(cn1)[C@H](CCO)NC2,3.1,5.7,0.1,58.6*,6.4,ARNT Alpha ctr=-15.4%
CCC(C)n1c(O)c(/C=N/NC(=O)c2ccncc2)c(=O)[nH]c1=S (stereo not given),8.5,42.6*,5.8,64.6*,-1.7,Neddyl conf=i
SMILES,HGIII-sPLA2 inh,Neddyl block,DAGLB inhibitor,ARNT-TACC3 inh,NadD block,others
CC=Cc1ccc2n(c1=O)C[C@H]1[C@H](CO)[C@@H](C(=O)O)[C@@H]2N1S(=O)(=O)c1ccccc1C (mixture of isomers),nt,nt,nt,-0.3,nt,
CN(C)[C@@H]1C(=O)C(C(N)=O)=C(O)[C@@]2(O)C(=O)C3=C(O)c4c(O)cccc4[C@@](C)(O)C3[C@H](O)C12 (stereo not given in full),4.0,26.1,2.4,44.6*,20.3,ARNT Alpha ctr=-1.2%
O=C1NCN(c2ccccc2)C12CCN(C(c1cccc3ccccc13)c1nnnn1Cc1ccccc1)CC2 (stereo not given),-3.6,-7.0,nt,nt,31.8*,NadD inh conf=18.2
COC(=O)[C@H]1[C@H](CO)[C@H]2Cn3c(ccc(-c4cccc(OC)c4)c3=O)[C@@H]1N2C(=O)c1ccccc1F,nt,nt,nt,-3.8,nt,
CC(CCN1CC1)=NNC(=O)Nc1cccc2ccccc12,-3.1,47.8*,-1.4,-12.3,14.9,Neddyl conf=i
Cc1cccc(NC(=O)C(C)N2CC=C(c3ccccc3)CC2)c1 (stereo not given),-9.7,18.3,-17.9,62.2*,-4.7,ARNT Alpha ctr=-27.0%
N#Cc1cccc(-c2ccc([C@H]3[C@@H](CO)N4CCCCN(C(=O)Cc5ccncc5)C[C@@H]34)cc2)c1,nt,nt,nt,13.5,nt,
CCCNC(=O)[C@@H]1[C@@H](CO)[C@@H]2Cn3c(cccc3=O)[C@@H]2N1C,nt,nt,nt,2.9,nt,
CN(C)C1C(=O)C(C(N)=O)=C(O)C2(O)C(=O)C3=C(O)c4c(O)cccc4C(C)(O)C3CC12 (stereo not given),nt,3.3,1.4,4.5,-1.9,
CCOc1ccc2[nH]c(=O)c(CN(CCO)C3(c4nnnn4C4CCCCC4)CCCCC3)cc2c1,-5.7,38.9*,0.2,1.7,6.3,Neddyl conf=i
CCOC(=O)c1cnc(N2CC2)nc1N,5.3,6.2,0.8,5.7,-4.9,
O=C1NCN(c2ccccc2)C12CCN(C(c1cccc3ccccc13)c1nnnn1-c1ccc3c(c1)OCCO3)CC2 (stereo not given),7.1,-16.2,nt,nt,31.2*,NadD inh conf=19.1
